In all, about 290,000 compounds went through this assay and about 4,200 (1.4%) were called active.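 Rule for the calls: active = binding response more than 3 SD above or below the average of its plate-row segment, actives on both sides; inconclusive = wells at one plate position flagged as instrument error; inactive = the rest.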 Many of the other results were omitted from the sample, so actives are more common in it than they were.

This test deals with Mitogen-activated protein kinase kinase kinase 3 (Homo sapiens) (UniProt Q99759). Nature of the test: modulators of MEKK3-MEK5 PB1 binding, primary screen, biochemical, wildtype MEKK3, multiplex bead flow cytometry, Alexa488-MEK5 (AID 1529).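 Note: Alexa488 bead fluorescence after subtracting the streptavidin-only scavenger bead signal.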 To be noted: bead-based flow cytometry, Alexa488-MEK5 binding to MEKK3; at 10 µM; actives lie on both sides; 0 = blocked by unlabeled MEK5, 100 = vehicle. (Flow cytometry measures light scatter and fluorescence of single cells or particles in a stream.)
Chain of Mitogen-activated protein kinase kinase kinase 3 (Homo sapiens) (Q99759 whole entry, looked up): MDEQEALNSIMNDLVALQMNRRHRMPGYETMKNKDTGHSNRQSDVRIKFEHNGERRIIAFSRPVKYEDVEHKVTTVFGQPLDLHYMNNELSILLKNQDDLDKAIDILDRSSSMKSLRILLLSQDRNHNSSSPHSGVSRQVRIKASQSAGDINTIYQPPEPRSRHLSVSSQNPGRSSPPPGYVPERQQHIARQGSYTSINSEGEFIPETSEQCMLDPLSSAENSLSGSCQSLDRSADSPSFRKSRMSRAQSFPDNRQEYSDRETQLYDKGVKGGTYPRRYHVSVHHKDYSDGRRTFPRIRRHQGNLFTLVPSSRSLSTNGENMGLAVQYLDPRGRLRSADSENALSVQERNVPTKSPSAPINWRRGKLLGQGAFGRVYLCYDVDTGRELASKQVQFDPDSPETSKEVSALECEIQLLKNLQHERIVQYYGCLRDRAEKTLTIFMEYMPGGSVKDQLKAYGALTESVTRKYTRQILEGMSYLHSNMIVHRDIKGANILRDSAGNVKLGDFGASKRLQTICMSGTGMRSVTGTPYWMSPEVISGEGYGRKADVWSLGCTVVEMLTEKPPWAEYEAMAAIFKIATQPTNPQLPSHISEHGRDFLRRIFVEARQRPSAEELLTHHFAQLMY
For `COc1cc(NC(=O)C2CCN(c3cnccn3)CC2)cc(OC)c1`, the binding response (% of control) is 102% (inactive).
Turning to `O=C(CCCOc1ccccc1)Nc1cccc(C(=O)O)c1`, the binding response (% of control) was 106% (inactive).
Consider `CCc1ccc(NC(=O)Cn2nnc(C(=O)NCc3ccc4c(c3)OCO4)c2N)cc1`, for which the binding response (% of control) was 100% (inactive).
Turning to `C/C(=N\NC(=O)Cc1ccc(F)cc1)c1ccc(F)cc1`, the binding response (% of control) is 98% (inactive).
Regarding `COC(=O)c1ccc(NC(=O)CSc2nnc(CNc3ccc(OC)cc3)n2C)cc1`, the binding response (% of control) is 106% (inactive).
Consider `O=C(O)C(c1ccccc1)N1C(=O)/C(=C\c2ccc(-c3cccc(Cl)c3)o2)SC1=S` (stereo unspecified), for which the binding response (% of control) was 96% (inactive).
Regarding `COC(=O)C1=C[C@@H](C(=O)OC)[C@@H]2C3=C(C(=O)[C@]2(C)NC(=O)c2ccccc2)[C@H](C)n2c(=O)n(C)c(=O)n2[C@@H]3C1`, the binding response (% of control) was 108% (inactive).
Consider `COc1cccc(OC)c1C(=O)Nc1ccc(Cc2ccncc2)cc1`, for which the binding response (% of control) was 147% (active).
Turning to `N#C/C(=C\c1ccccc1C(F)(F)F)C(=O)Nc1ccccc1F`, the binding response (% of control) was 97% (inactive).
On to `Cc1ccccc1OCC(=O)Nc1ccc(S(=O)(=O)N2CCOCC2)cc1`, for which the binding response (% of control) was 95% (inactive).
Consider `COc1ccccc1N1CCN(c2nc(C)cc(=O)[nH]2)CC1`, for which the binding response (% of control) is 104% (inactive).
For the compound `CCCCN1C(=O)/C(=C(/C#N)C(N)=O)c2ccccc21`, the binding response (% of control) is 146% (active).
For the compound `Cc1ccc(C(=O)N/C(=C/c2cccnc2)C(=O)O)cc1`, the binding response (% of control) was 95% (inactive).
On to `O=C(Nc1cccc(-c2nc3ccccc3[nH]2)c1)c1ccc(C(=O)Nc2cccc(-c3nc4ccccc4[nH]3)c2)cc1`, for which the binding response (% of control) is 63% [inhibitor] (active).
For `COc1ccccc1N1CCN(CCCCOc2ccc(F)cc2)CC1`, the binding response (% of control) was 124% (active).
The result for `CN1CCN(C(=O)c2ccccc2NC(=O)COc2ccccc2Cl)CC1` reads 101% (inactive); that for `CCNC(=O)c1cnn(-c2ccccc2)c1-c1ccccc1`, 103% (inactive).
Consider `COc1ccc(C)cc1NC(=O)CN(C)S(=O)(=O)c1ccc2c(c1)n(C)c(=O)c(=O)n2C`, for which the binding response (% of control) was 101% (inactive).
As for `CCOC(=O)c1cn[nH]c1NC(=S)Nc1ccccc1`, the binding response (% of control) was 93% (inactive).
As for `O=C(N/N=C/c1ccc(OCc2ccccc2)cc1)c1ccc(O)cc1`, the binding response (% of control) was 119% (inactive).
In the case of `CC(C)(C)c1nnc(NC(=O)C2c3ccccc3Oc3ccccc32)s1`, the binding response (% of control) is 45% [inhibitor] (active).
Take `CCCCC1(C(=O)OCC)NC(c2ccc(O)cc2)C2C(=O)N(c3ccccc3)C(=O)C21` (stereo unspecified): the binding response (% of control) was 104% (inactive).
Turning to `Cc1cccc(/C=N/NC(=O)CNc2cccc3ccccc23)n1`, the binding response (% of control) was 144% (active).
The same measure for `O=C(c1cccs1)N(C(=O)c1cccs1)c1ccccn1`: 94% (inactive).
For `COC(=O)C(C)NC(=O)COc1ccc2ccccc2c1` (stereo unspecified), the binding response (% of control) is 98% (inactive).
The same measure for `CCc1ccc(N(CC(=O)Nc2sc3c(c2C(=O)OC)CCCC3)S(C)(=O)=O)cc1`: 92% (inactive); for `Cc1nc2cc(S(=O)(=O)C(F)(F)F)ccc2s1`: 129% (active); for `COCCNC(=O)c1ccccc1NS(=O)(=O)c1ccc(C)c([N+](=O)[O-])c1`: 101% (inactive).
The same measure for `Cn1nnnc1NCc1ccc(Cl)c(Cl)c1`: 105% (inactive); for `O=C1Nc2ccc(Br)cc2/C1=N/N=C/C1=C(N2CCOCC2)C(=C\c2ccccc2)/CC1`: 45% [inhibitor] (active).
The result for `Cc1noc(C)c1C(=O)OCC(=O)/C=C1\N(C)c2ccccc2C1(C)C` reads 100% (inactive); that for `CC(=O)c1cccc(NC(=S)N2CCN(S(C)(=O)=O)CC2)c1`, 102% (inactive).
Consider `O=C(CCN1C(=O)[C@@H]2Cc3ccccc3CN2C1=O)NCCc1ccccc1`, for which the binding response (% of control) was 99% (inactive).
Consider `O=C(OCc1ccc([N+](=O)[O-])cc1)C1CC(=O)N(Cc2ccccc2Cl)C1` (stereo unspecified), for which the binding response (% of control) is 100% (inactive).
For `CSCC[C@H](NC(=O)CCCn1nnc2ccccc2c1=O)C(=O)O`, the binding response (% of control) was 137% (active).
Regarding `COc1ccc(S(=O)(=O)NC(C)c2ccccc2)cc1C(=O)N1CCCCC1` (stereo unspecified), the binding response (% of control) was 103% (inactive).
Consider `FC(F)Oc1ccc(NC(=S)NCc2ccco2)cc1Cl`, for which the binding response (% of control) is 99% (inactive).
The result for `O=C(c1cccc([N+](=O)[O-])c1)N1CCN(C(=O)c2ccco2)CC1` reads 100% (inactive); that for `COCCc1nn2c(=O)cc(COC(=O)c3cc(OC)c(OC)c(OC)c3)nc2s1`, 95% (inactive).
For the compound `C=CCn1c(=S)sc2c(=O)[nH]c(C)nc21`, the binding response (% of control) was 131% (active).
In the case of `CCn1c(=S)sc2c(=O)n(CC(=O)Nc3cccc(Br)c3)c(C)nc21`, the binding response (% of control) was 102% (inactive).
The result for `C/C(=N\NC(=O)CNC(=O)C(c1ccccc1)c1ccccc1)c1ccc(C)cc1` reads 130% (active).
With `CC1=CC(=C(C#N)c2nc3ccccc3s2)C=C(C)N1c1ccc(F)cc1F`, the binding response (% of control) is 104% (inactive).
For `Cc1noc(C)c1S(=O)(=O)N(C)Cc1ccccc1`, the binding response (% of control) was 3% [inhibitor] (active).
On to `CSc1ncccc1C(=O)NC1CCCCCC1`, for which the binding response (% of control) was 102% (inactive).
The same measure for `O=C(NCCCN1CCCCCC1)c1ccc(N2CCCC2=O)cc1`: 108% (inactive).

The values above are taken from PubChem BioAssay AID1529 (NMMLSC, 2009).
